This is a sample that favours compounds with a hit; in the whole collection about 3.4% have one here.
TEAD-YAP block: TEAD-YAP interaction inhibition; HEK-TIYL cells, TEAD-Gal4/YAP UAS-luciferase luminescence; inhibition, % at 9.12 µM; hit rate 1.4% among 640,000; AID 1259422; in the data active means inhibition above about 32%;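 further: 0% = median of test compound wells and 100% = reference inhibitor wells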
GPR151 ag: activators of human GPR151. Q8TDV0. activation, % at 11.2 µM. PathHunter beta-arrestin GPR151 cells, luminescence. hit rate 1% among 650,000. AID 1508602; in the data active means activation above about 4.9%;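 further: 0% = median of compound wells and 100% = cells with positive control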
FBW7 act: activators of human E3 ligase FBW7 | hit rate 0.13% among 650,000 | AlphaScreen FBW7–phospho-cyclin E peptide binding, activator screen | AID 1259310 | normalized activity (activation), % at 26.1 µM; in the data active means normalized activity above about 1.9%;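 further: purified mutant Fbw7 with reduced substrate affinity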
MITF inh: inhibitors of human MITF. inhibition, % at 2.6 µM. hit rate 0.91% among 650,000. O75030. AlphaScreen MITF homodimerization, bead proximity signal. AID 1259374; in the data active means inhibition above about 50%;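 further: 0% = vehicle wells with protein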
Target sequence (O75030 whole entry, looked up): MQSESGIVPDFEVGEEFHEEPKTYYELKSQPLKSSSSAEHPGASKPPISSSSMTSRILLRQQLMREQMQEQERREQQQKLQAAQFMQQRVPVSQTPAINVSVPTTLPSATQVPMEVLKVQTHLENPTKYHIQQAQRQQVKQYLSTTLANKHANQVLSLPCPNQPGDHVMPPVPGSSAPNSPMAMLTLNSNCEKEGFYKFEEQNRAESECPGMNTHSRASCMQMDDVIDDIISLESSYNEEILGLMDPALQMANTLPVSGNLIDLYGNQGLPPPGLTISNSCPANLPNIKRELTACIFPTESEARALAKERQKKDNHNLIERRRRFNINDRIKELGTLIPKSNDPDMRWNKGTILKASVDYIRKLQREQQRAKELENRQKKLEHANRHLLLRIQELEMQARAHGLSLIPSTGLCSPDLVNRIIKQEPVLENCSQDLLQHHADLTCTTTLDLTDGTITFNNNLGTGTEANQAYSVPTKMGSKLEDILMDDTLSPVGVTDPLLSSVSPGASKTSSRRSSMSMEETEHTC
GPR151 conf act: human GPR151 activation, confirmation screen | GPR151 PathHunter beta-arrestin cells, luminescence, 90 min; % of EA-reagent control over plate median | AID 1508609 | 6,700 tested, under 10 active | shares compounds with GPR151 ag | activation, % at 11.2 µM;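 active means mean percent activation across replicates above the confirmation screen cutoff of 4.91%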
GPR119 ag: GPR119 activation, counter-screen for GPR151 activators. activation, % at 11.2 µM. hit rate 0.3% among 6,700. AID 1508611. shares compounds with GPR151 ag. GPR119 PathHunter beta-arrestin cells, luminescence, 90 min; 0 = compound-well median, 100 = enzyme-acceptor control;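 active means mean percent activation in the counterscreen above 29.09%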;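 further: counterscreen on off-target GPR119 to flag nonselective hits from the GPR151 activator screen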
Numbers without * were called inactive; · = no result shown; ! = not confirmed by another sample.

SMILES	TEAD-YAP block	GPR151 ag	FBW7 act	MITF inh	GPR151 conf act	GPR119 ag
CCOc1ccc(C2=NC(c3ccc(OC)cc3)NC(c3ccccc3O)C2)cc1 (stereo unspecified)	-59.8	6.4*	0.1	3.6	-0.5	-10.6
CC(=O)Nc1ccccc1NC(=O)c1cc([N+](=O)[O-])ccc1Cl	3.2	0.9	-0.1	-4.1	·	·
O=C(O)CCC/C=C/C[C@@H]1[C@@H](/C=C/[C@@H](O)COc2cccc(C(F)(F)F)c2)[C@H](O)C[C@@H]1O	·	5.1*	·	2.0	1.6	7.7
Cc1nc2c(ccc3nc(NC(=O)Cc4ccccc4)sc32)s1	-29.7	-0.9	0.0	23.5	·	·
O=C(/C=C\Nc1cccc(Br)c1)c1ccccc1	-54.2	1.5	0.1	15.2	·	·
CN(C)CCCN(Cc1ccc2c(c1)OCO2)C(=O)NC1CCCCC1	-1.4	5.2*	0.4	6.0	-0.5	-3.4
CCCN(CCC)c1ncnc2c1cnn2-c1ccc(Cl)cc1	6.8	1.7	0.4	4.8	·	·
CCOC(=O)N1CCN(C(=O)Cn2cc(NC(=O)Cc3ccccc3OC)cn2)CC1	-0.8	9.1*	0.1	1.8	1.2	20.9
C/C(CC(=O)NC12CC3CC(CC(C3)C1)C2)=N\NC(=O)c1ccc(Br)cc1	-11.1	1.1	0.0	-9.7	·	·
N#C/C(=C/c1cn(CC(=O)O)c2ccccc12)C(=O)Nc1ccc(Cl)cc1	10.9	8.5*	0.3	3.3	-0.6	-4.9
CCOc1ccccc1NC(=O)/C(C#N)=C/c1ccc(OC)c(OC(C)C)c1	-3.7	0.1	0.0	-2.1	·	·
COc1cccc(NS(=O)(=O)c2ccc(Oc3ccccc3OC)cc2)c1	5.8	-0.8	-0.4	-2.5	·	·
Nn1c(SCC(=O)Nc2ccc3c(c2)OCO3)nnc1-c1cccnc1	13.9	1.1	0.3	7.0	·	·
CN1CCN(CCNC(=O)CCCc2cn(C)c3ccccc23)CC1	-6.7	1.2	0.3	12.4	·	·
Cc1cc(Nc2ccc(N3CCOCC3)cc2)nc(NCc2cccnc2)n1	21.9	5.4*	0.0	2.4	1.4	-1.8
O=C(NCc1cccc(Cl)c1)NCc1noc2ccccc12	-21.4	6.5*	0.0	-11.9	0.2	1.6
COC(=O)c1ccc(C(=O)Nc2nc3c(s2)CCCC3)cc1	-76.9	-4.1	0.0	-9.9	·	·
C1=C(c2nc3ccc(-c4ccncc4)cc3[nH]2)CCOc2ccccc21	8.2	10.0*	0.2	-0.5	0.7	20.7
COc1cccc(C(=O)N2CCC3(CC2)CC3C(=O)Nc2ccccc2)c1OC (stereo unspecified)	9.1	0.4	0.0	2.0	·	·
CNC(=O)c1c(NC(=O)c2ccccc2)sc2c1CCC(C(C)(C)C)C2 (stereo unspecified)	-21.9	-0.2	0.1	8.8	·	·
C=CCn1c(=O)c2c(nc3n2CCCN3c2ccc(CC)cc2)n(C)c1=O	16.1	7.4*	-0.1	3.2	0.2	-4.4
CCC(C)NC(=O)CN1N=C(c2ccc(Cl)cc2)CCC1=O (stereo unspecified)	-2.7	1.2	0.1	-7.2	·	·
O=C(Nc1cc(Cl)c(Cl)cc1Cl)c1cnc2n(c1=O)CCS2	11.1	7.7*	0.2	-7.0	0.2	9.4
COc1ccc(OC)c(Nc2nc(Cc3ccccc3)nc3sc4c(c23)CCCC4)c1	4.0	0.6	0.0	8.8	·	·
COc1cc(NC(=O)c2sc3nc4n(c(=O)c3c2C)CCCC4)cc(OC)c1OC	-8.3	11.7*	0.0	-6.2	0.4	-1.2
SMILES	TEAD-YAP block	GPR151 ag	FBW7 act	MITF inh	GPR151 conf act	GPR119 ag
Cc1[nH]c(C(=O)OCC(=O)c2cc(C)n(C)c2C)c(C)c1C(C)O (stereo unspecified)	-19.5	5.2*	-0.2	1.8	1.1	0.2
O=C1NC(=Nc2ccccc2Cl)S/C1=C/c1ccc(Cl)cc1	0.7	-2.0	-0.1	-1.2	·	·
Cc1ccc(-c2nc3cc(NC(=O)c4cc(Cl)ccc4Cl)ccc3o2)cc1Br	-12.7	0.1	-0.1	-4.1	·	·
COc1cc(CNc2ccccc2)cc(OC)c1OC	-9.8	0.7	-0.2	1.1	·	·
Cc1nccn1-c1ccc(NC(=O)C2CCCN(C3CCSCC3)C2)cc1 (stereo unspecified)	12.5	6.8*	0.1	-22.5	1.1	-3.0
CCCc1cc(N2CCN(c3ccccc3)CC2)n2ncnc2n1	9.4	1.2	0.1	13.8	·	·
CCOC(=O)c1ccc(NC(=O)CSc2nc3ccccc3c(=O)n2CCCC(=O)NCCc2ccccc2)cc1	10.2	0.1	0.0	16.8	·	·
COc1cc(/C=C/c2ccc3cccc(OC(C)=O)c3n2)cc(OC)c1OC(C)=O	7.5	-1.2	0.2	7.9	·	·
CCOC(=O)c1ccc(CN(Cc2ccc(C)cc2)S(=O)(=O)c2ccc(F)c(C(=O)Nc3c(C)cccc3C)c2)cc1	1.2	-1.7	0.5	6.9	·	·
O=[N+]([O-])C(=C1SCCS1)C(=C(Cl)Cl)N1CCC2(CC1)OCCO2	5.2	-0.4	0.6	26.6	·	·
Cc1cnc(N2CCOCC2)nc1Nc1ccc(Oc2ccccc2)cc1	-16.7	6.6*	0.1	-3.5	-0.8	-0.6
CCCS(=O)(=O)N1CCN(Cc2nc(C(C)(C)C)cs2)CC1	-1.3	8.8*	0.2	-2.3	0.6	3.8
CCN(CC)CCCCCCn1c(C)cc(=O)n(C)c1=O	-0.8	-0.4	0.0	36.2	·	·
c1ccc2c(c1)CCN(c1nc(NCCN3CCOCC3)c3[nH]cnc3n1)C2	-19.0	1.4	-0.2	2.0	·	·
COc1cccc(C(=O)Nc2ccc3nn(-c4cccc(Cl)c4)nc3c2)c1	3.4	1.1	0.0	3.9	·	·
COc1ccc2oc(=O)c(C(=O)Nc3ccc(C)cc3Br)cc2c1	1.2	0.8	-0.1	-0.8	·	·
COc1ccc(CCN2CCC(Nc3cccc(S(C)(=O)=O)c3)CC2)cc1	2.6	3.6	0.5	-0.1	·	·
c1c2c(cc3c1OCCO3)C1CN(C2)Cc2cc3c(cc21)OCCO3	9.9	7.4*	-0.2	6.1	0.1	-0.1
O=C1N[C@@H](Cc2c[nH]c3ccccc23)C(=O)N2CCN(C(=O)c3ccc(F)cc3)C[C@H]12	-1.7	6.4*	0.1	15.8	0.7	8.1
CC(=O)N/C(N)=N/c1nc2cc(C)ccc2o1	-40.7	5.4*!	-0.3	10.8	-0.1	0.2
CC(=O)N(C)c1nc(-c2ccccc2)ccc1C(=O)NCC1COc2ccccc2O1 (stereo unspecified)	-1.0	10.9*	0.0	19.8	0.3	-1.9
O=C(Nc1ccc(-c2nc3cc(NC(=O)c4ccco4)ccc3o2)cc1)c1ccco1	-23.5	0.6	0.2	9.8	·	·
Cn1cc(CN2CCCC(CNS(=O)(=O)c3cccc4cccnc34)C2)cn1 (stereo unspecified)	0.9	8.1*	0.0	5.5	0.4	0.8
Cc1oc(-c2cccc(Cl)c2)nc1COC(=O)c1nnn(-c2cccc(F)c2)c1C	-1.4	6.0*	-0.1	-11.9	-1.0	-11.8
COc1ccc(C(=O)NC(=S)N2CCSCC2)cc1	-4.9	-0.1	-0.2	9.0	·	·
CCCC(=O)Nc1nn2c(CC(C)C)nnc2s1	-4.9	7.1*	-0.2	-2.4	0.9	1.4

Screening results as filed in PubChem.
